PubChem BioAssay AID1159580 (chemical genetic matrix, 2015)
The whole screen tested about 5,500 compounds, of which about 2,000 (36%) were called active. About 18% were inconclusive and are not listed. Cut-off read from the data, not from the text of the source: active = normalized growth mostly below about 0.91 (no sharp cut-off); inconclusive = no clear call, values can overlap the other calls; inactive = mostly above about 0.92. This is one part of the list.

Assay: chemical genetic growth profiling, strain panel (AID 1159580);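 note: tested at 20 µM; growth read once vehicle control cultures reached saturation at 30 °C; 1 = growth at the plate median or of vehicle wells; lower values mean less growth of the strain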
Conditions: S. cerevisiae deletion strains, growth OD

Measured: normalized growth

O=C(NCC1COc2ccccc2O1)c1ccc(Cl)cc1 (stereo unspecified)
active: locus YER133W, strain GLC7, hits give low values 0.463 | locus YFR019W, strain FAB1, hits give low values 0.745 | locus YHR030C, strain SLT2, hits give low values 0.638 | locus YJR066W, strain TOR1 (second series), hits give low values 0.561 | locus YKL203C, strain TOR2, hits give low values 0.708 | locus YPL031C, strain PHO85, hits give low values 0.662 | locus YPL153C, strain RAD53, hits give low values 0.649
inactive: locus YAR019C, strain CDC15, hits give low values 0.956 | locus YBL105C, strain PKC1, hits give low values 0.952 | locus YBR135W, strain CKS1, hits give low values 0.935 | locus YBR136W, strain MEC1, hits give low values 0.957 | locus YBR160W, strain CDC28, hits give low values 0.959 | locus YDL017W, strain CDC7, hits give low values 0.944 | locus YDL028C, strain MPS1, hits give low values 0.951 | locus YDL101C, strain DUN1, hits give low values 0.98 | locus YDL108W, strain KIN28, hits give low values 0.951 | locus YDL132W, strain cdc53, hits give low values 0.936 | locus YDL214C, strain PRR2, hits give low values 0.837 | locus YDR052C, strain DBF4, hits give low values 0.973 | locus YDR054C, strain cdc34, hits give low values 0.933 | locus YDR226W, strain ADK1, hits give low values 0.949 | locus YDR477W, strain SNF1, hits give low values 0.734 | locus YER123W, strain YCK3, hits give low values 0.75 | locus YFL009W, strain cdc4, hits give low values 0.942 | locus YFL029C, strain CAK1, hits give low values 0.933 | locus YFR003C, strain YPI1, hits give low values 0.956 | locus YFR028C, strain CDC14, hits give low values 0.942 | locus YGR040W, strain KSS1, hits give low values 0.692 | locus YGR052W, strain FMP48, hits give low values 0.899 | locus YGR092W, strain DBF2, hits give low values 0.753 | locus YHR079C, strain IRE1, hits give low values 0.759 | locus YHR082C, strain KSP1, hits give low values 0.88 | locus YHR205W, strain SCH9, hits give low values 0.901 | locus YIL147C, strain SLN1, hits give low values 0.929 | locus YJL095W, strain BCK1, hits give low values 0.586 | locus YJL128C, strain PBS2, hits give low values 0.948 | locus YJL157C, strain FAR1, hits give low values 0.84 | locus YJR016C, strain ILV3, hits give low values 0.936 | locus YJR066W, strain TOR1, hits give low values 0.714 | locus YKL048C, strain ELM1, hits give low values 0.895 | locus YKL067W, strain YNK1, hits give low values 0.842 | locus YKL101W, strain HSL1, hits give low values 0.92 | locus YKL193C, strain SDS22, hits give low values 0.933 | locus YLR113W, strain HOG1, hits give low values 0.935 | locus YLR133W, strain CKI1, hits give low values 0.88 | locus YLR403W, strain SFP1, hits give low values 0.699 | locus YML070W, strain DAK1, hits give low values 0.827 | locus YMR001C, strain CDC5, hits give low values 0.896 | locus YMR205C, strain PFK2 (second series), hits give low values 0.82 | locus YMR277W, strain FCP1, hits give low values 0.923 | locus YNL006W, strain LST8, hits give low values 0.929 | locus YNL020C, strain ARK1, hits give low values 0.86 | locus YNL161W, strain CBK1, hits give low values 0.958 | locus YNL183C, strain NPR1, hits give low values 0.796 | locus YNL207W, strain RIO2, hits give low values 0.91 | locus YNL222W, strain SSU72, hits give low values 0.948 | locus YNL307C, strain MCK1 (second series), hits give low values 0.872 | locus YOL078W, strain AVO1, hits give low values 0.93 | locus YOL136C, strain PFK27, hits give low values 0.802 | locus YOR061W, strain CKA2, hits give low values 0.886 | locus YOR119C, strain RIO1, hits give low values 0.723 | locus YOR231W, strain MKK1, hits give low values 0.771 | locus YOR329C, strain SCD5, hits give low values 0.938 | locus YPL204W, strain HRR25, hits give low values 0.682 | locus YPL209C, strain IPL1, hits give low values 0.952 | locus YPL256C, strain CLN2, hits give low values 0.867 | locus YPR025C, strain CCL1, hits give low values 0.951 | locus YPR106W, strain ISR1, hits give low values 0.968 | locus YPR111W, strain DBF20, hits give low values 0.962 | strain NNK1, hits give low values 0.958 | strain TSCII, hits give low values 0.92
